Source: the supplement of paper PMC12494721
Where a name gives a salt, the structure may show the parent alone.

Experiments:
Details in all cases: incubation time: 27 h, anaerobic, 37 °C;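 for the amine columns active = adjusted P below 0.05 in both replicates with a change the same way and a mean fold change under 0.8 or over 1.25; inactive = the rest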
[1] = test system: Clostridium sporogenes DSM 1664; experiment: growth (OD595) fold change vs plate DMSO controls (fold change (ratio)); higher = more growth
Procedure, shortened: (§1)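 The measure reported is growth, taken as fold change against the median of DMSO controls on the same plate. Anaerobic mGAM cultures in 96-well plates (27 h, 37 °C) were read at 595 nm, blank-subtracted, corrected for compound background using 20 µM compound solutions in water, and multiplied by a calibration factor of 5 to give OD. Any fold change above 1.5 became NA, and 2 biological replicates were averaged.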

[2] = test system: Escherichia coli IAI1; experiment: as above
Procedure, shortened: as §1

[3] = test system: Klebsiella aerogenes DSM 30053; experiment: as above
Procedure, shortened: as §1

[4] = test system: Ruminococcus gnavus DSM 108212; experiment: as above
Procedure, shortened: as §1

[5] = test system: Klebsiella aerogenes DSM 30053; experiment: fold change of Histamine concentration vs plate DMSO controls (fold change (ratio)); higher = more amine produced, active = hit call of the paper (significant change in both replicates, either direction)
Procedure, shortened: (§2)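 Each value is the fold change relative to DMSO-only wells on the same plate. Four gut bacterial strains were grown anaerobically in mGAM at 37 °C for 27 h in 80 µL wells, starting at OD 0.1 before a 1:1 dilution, with compounds at 20 µM final (sweeteners 50 µM). Whole cultures were extracted with cold acetonitrile/methanol containing 0.1% formic acid, centrifuged, and amines were quantified by LC–triple-quadrupole MS (dynamic MRM) against external calibration curves with within-batch drift correction. Values are means of 2 biological replicates.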

[6] = test system: Clostridium sporogenes DSM 1664; experiment: fold change of Tryptamine concentration vs plate DMSO controls (fold change (ratio)); higher = more amine produced, active = hit call of the paper (significant change in both replicates, either direction)
Procedure, shortened: as §2

[7] = test system: Ruminococcus gnavus DSM 108212; experiment: as above
Procedure, shortened: as §2

[8] = test system: Escherichia coli IAI1; experiment: fold change of Putrescine concentration vs plate DMSO controls (fold change (ratio)); higher = more amine produced, active = hit call of the paper (significant change in both replicates, either direction)
Procedure, shortened: as §2

[9] = test system: Klebsiella aerogenes DSM 30053; experiment: as above
Procedure, shortened: as §2

[10] = test system: Escherichia coli IAI1; experiment: fold change of Cadaverine concentration vs plate DMSO controls (fold change (ratio)); higher = more amine produced, active = hit call of the paper (significant change in both replicates, either direction)
Procedure, shortened: as §2

[11] = test system: Klebsiella aerogenes DSM 30053; experiment: as above
Procedure, shortened: as §2

[12] = test system: Ruminococcus gnavus DSM 108212; experiment: fold change of 2-Phenylethylamine concentration vs plate DMSO controls (fold change (ratio)); higher = more amine produced, active = hit call of the paper (significant change in both replicates, either direction)
Procedure, shortened: as §2

Row | Compound | growth [1] | growth [2] | growth [3] | growth [4] | fold change of Histamine concentration [5] | fold change of Tryptamine concentration [6] | fold change of Tryptamine concentration [7] | fold change of Putrescine concentration [8] | fold change of Putrescine concentration [9] | fold change of Cadaverine concentration [10] | fold change of Cadaverine concentration [11] | fold change of 2-Phenylethylamine concentration [12]
1 | CC(=O)SCC(Cc1ccccc1)C(=O)NCC(=O)OCc1ccccc1 (centres undefined) [Racecadotril] (20 µM) | 1.06 | 1 | 0.986 | 0.929 | 0.978 (inactive) | 0.941 (inactive) | 1.01 (inactive) | 0.991 (inactive) | 0.991 (inactive) | 0.985 (inactive) | 0.999 (inactive) | 0.954 (inactive)
2 | CO[C@@]1(NC(=O)C(C(=O)O)c2ccc(O)cc2)C(=O)N2C(C(=O)O)=C(CSc3nnnn3C)CO[C@@H]21 (some centres undefined) [Moxalactam disodium salt] (20 µM) | 0 | 0.0889 | 1.02 | 0.0817 | 0.893 (inactive) | 0.0273 (active) | 0.06 (active) | 1.5 (inactive) | 1.02 (inactive) | 2 (active) | 1.02 (inactive) | 0.0586 (active)
3 | NS(=O)(=O)c1cc(C(=O)O)cc(N2CCCC2)c1Oc1ccccc1 [Piretanide] (20 µM) | 1.09 | 0.987 | 0.997 | 0.955 | 1.01 (inactive) | 1.11 (inactive) | 1.1 (inactive) | 0.974 (inactive) | 1.04 (inactive) | 1.06 (inactive) | 1.08 (inactive) | 1.23 (inactive)
4 | CCOC(=O)[C@H](CCc1ccccc1)N[C@@H](C)C(=O)N(CC(=O)O)C1Cc2ccccc2C1 [Delapril Hydrochloride] (20 µM) | 1.16 | 0.976 | 0.982 | 1.15 | 1.04 (inactive) | 0.958 (inactive) | 0.974 (inactive) | 1 (inactive) | 1.02 (inactive) | 1.01 (inactive) | 0.998 (inactive) | 0.905 (inactive)
5 | NC[C@H]1O[C@H](O[C@H]2[C@H](O)[C@@H](O[C@H]3O[C@H](CO)[C@@H](O)[C@H](N)[C@H]3O)[C@H](N)C[C@@H]2N)[C@H](N)[C@@H](O)[C@@H]1O [Kanamycin B] (20 µM) | 1.05 | 0.89 | 0.765 | 0.976 | 0.723 (active) | 0.998 (inactive) | 0.923 (inactive) | 0.882 (inactive) | 1 (inactive) | 1.08 (inactive) | 0.978 (inactive) | 0.945 (inactive)
6 | COc1ccc2[nH]c([S+]([O-])Cc3ncc(C)c(OC)c3C)nc2c1 (centres undefined) [Omeprazole] (20 µM) | 1.05 | 0.96 | 1.01 | 1.2 | 0.936 (inactive) | 1.02 (inactive) | 1.01 (inactive) | 0.97 (inactive) | 1.01 (inactive) | 1 (inactive) | 1 (inactive) | 1.02 (inactive)
7 | O=C(O)C1CSCN1 (centres undefined) [Timonacic] (20 µM) | 0.827 | 1.02 | 1 | 0.956 | 0.992 (inactive) | 1 (inactive) | 1.02 (inactive) | 1.04 (inactive) | 1.01 (inactive) | 1 (inactive) | 1 (inactive) | 0.998 (inactive)
8 | CCC(NC(C)C)C(O)c1ccc(O)c(O)c1 (centres undefined) [Isoetharine mesylate salt] (20 µM) | 1.13 | 1.06 | 0.99 | 0.992 | 1 (inactive) | 0.966 (inactive) | 0.977 (inactive) | 1.11 (inactive) | 0.995 (inactive) | 0.987 (inactive) | 0.994 (inactive) | 0.92 (inactive)
9 | CCOC(=O)NNc1nncc2ccccc12 [Todralazine hydrochloride] (20 µM) | 0.521 | 1.14 | 1.04 | 1 | 0.967 (inactive) | 0.506 (inactive) | 0.955 (inactive) | 1.02 (inactive) | 0.984 (inactive) | 1.04 (inactive) | 1.01 (inactive) | 1.03 (inactive)
10 | CN(C)CCOC(c1ccc(Cl)cc1)c1ccccn1 (centres undefined) [Carbinoxamine maleate salt] (20 µM) | 1.2 | 1.01 | 0.985 | 0.88 | 1.04 (inactive) | 0.981 (inactive) | 1.05 (inactive) | 0.966 (inactive) | 1.02 (inactive) | 0.974 (inactive) | 1 (inactive) | 1.1 (inactive)
11 | OC[C@@H](O)[C@@H](O[C@@H]1O[C@H](CO)[C@H](O)[C@H](O)[C@H]1O)[C@H](O)[C@@H](O)CO [Lactitol] (50 µM) | 1.13 | 0.949 | 1.01 | 0.988 | 0.988 (inactive) | 0.997 (inactive) | 0.891 (inactive) | 0.938 (inactive) | 1.02 (inactive) | 0.997 (inactive) | 0.998 (inactive) | 0.858 (inactive)
12 | O=c1[nH]c(=O)n([C@H]2C[C@H](O)[C@@H](CO)O2)cc1C(F)(F)F [Trifluridine] (20 µM) | 1.14 | 1.04 | 0.99 | 0.913 | 1.09 (inactive) | 1.02 (inactive) | 1.07 (inactive) | 0.948 (inactive) | 0.972 (inactive) | 1.04 (inactive) | 0.975 (inactive) | 1.11 (inactive)
13 | Cc1cc(/C=C/c2ccc3cc(N(C)C)ccc3[n+]2C)c(C)n1-c1ccccc1 [Pyrvinium pamoate] (20 µM) | 1.21 | 1.12 | 0.958 | 0.853 | 0.936 (inactive) | 0.95 (inactive) | 0.975 (inactive) | 1.22 (inactive) | 1.01 (inactive) | 0.966 (inactive) | 1.02 (inactive) | 1.04 (inactive)
14 | Cc1cc(O)c(C(=O)N[C@@H](C(=O)N[C@@H]2C(=O)N3C(C(=O)O)=C(CSc4nnnn4C)CS[C@H]23)c2ccc(O)cc2)cn1 [Cefpiramide] (20 µM) | 0 | 0.0131 | 0.61 | 0 | 0.829 (inactive) | 0.0275 (active) | 0.0434 (active) | 0.516 (inactive) | 0.981 (inactive) | 1.92 (active) | 1.08 (inactive) | 0.0464 (active)
15 | CCCCC1C(=O)N(c2ccccc2)N(c2ccccc2)C1=O [Phenylbutazone] (20 µM) | 1.03 | 0.993 | 1.01 | 1.02 | 1.05 (inactive) | 0.986 (inactive) | 0.969 (inactive) | 0.992 (inactive) | 1.05 (inactive) | 1.01 (inactive) | 1.04 (inactive) | 0.878 (inactive)
16 | COCC(=O)O[C@]1(CCN(C)CCCc2nc3ccccc3[nH]2)CCc2cc(F)ccc2[C@@H]1C(C)C [Mibefradil hydrochloride] (20 µM) | 1.05 | 0.996 | 1 | 0.967 | 0.954 (inactive) | 0.999 (inactive) | 0.925 (inactive) | 1.02 (inactive) | 1.01 (inactive) | 1.02 (inactive) | 1 (inactive) | 0.908 (inactive)
17 | c1cc2ccc3ccc4ccc5cccc6c(c1)c2c3c4c56 [Benzo-[g,h,i]perylene] (20 µM) | 0.921 | 1.01 | 1.06 | 1.05 | 1.04 (inactive) | 1.02 (inactive) | 0.905 (inactive) | 1.04 (inactive) | 1.01 (inactive) | 1 (inactive) | 0.976 (inactive) | 0.88 (inactive)
18 | CCCCc1nc(Cl)c(CO)n1Cc1ccc(-c2ccccc2-c2nnn[nH]2)cc1 [Losartan] (20 µM) | 1.01 | 0.991 | 1.01 | 0.99 | 1.07 (inactive) | 0.975 (inactive) | 1.05 (inactive) | 1.01 (inactive) | 1.04 (inactive) | 0.99 (inactive) | 1 (inactive) | 1.06 (inactive)
19 | C=CCc1ccccc1OCC(O)CNC(C)C (centres undefined) [Alprenolol hydrochloride] (20 µM) | 0.992 | 0.97 | 0.955 | 0.856 | 1.05 (inactive) | 1.07 (inactive) | 1.08 (inactive) | 0.934 (inactive) | 0.985 (inactive) | 1.01 (inactive) | 0.998 (inactive) | 0.998 (inactive)
20 | CC1(C)S[C@@H]2[C@H](NC(=O)[C@H](C(=O)O)c3ccsc3)C(=O)N2[C@H]1C(=O)O [Ticarcillin sodium] (20 µM) | 0 | 1.22 | 1.02 | 0 | 1.04 (inactive) | 0.0277 (active) | 0.0454 (active) | 1.21 (inactive) | 1.02 (inactive) | 1.44 (active) | 0.996 (inactive) | 0.0536 (active)
21 | CCN[C@@H]1C[C@H](N)[C@@H](O[C@H]2OC(CN)=CC[C@H]2N)[C@H](O)[C@H]1O[C@H]1OC[C@](C)(O)[C@H](NC)[C@H]1O [Netilmicin sulfate] (20 µM) | 0.949 | 0.93 | 0.898 | 0.912 | 0.845 (inactive) | 1.02 (inactive) | 0.901 (inactive) | 0.947 (inactive) | 0.995 (inactive) | 0.982 (inactive) | 0.993 (inactive) | 0.948 (inactive)
22 | CNc1ncnc2c1ncn2[C@@H]1O[C@H](CO)[C@@H](O)[C@H]1O [N6-methyladenosine] (20 µM) | 1.05 | 0.994 | 1.02 | 0.955 | 1.03 (inactive) | 1.03 (inactive) | 1.04 (inactive) | 1 (inactive) | 0.992 (inactive) | 0.987 (inactive) | 1 (inactive) | 1.01 (inactive)
